These compounds were tested against T1, cAMP-dependent protein kinase catalytic subunit PRKX (Homo sapiens) (UniProt P51817). Conditions: at 1 µM.
T1 sequence (whole entry): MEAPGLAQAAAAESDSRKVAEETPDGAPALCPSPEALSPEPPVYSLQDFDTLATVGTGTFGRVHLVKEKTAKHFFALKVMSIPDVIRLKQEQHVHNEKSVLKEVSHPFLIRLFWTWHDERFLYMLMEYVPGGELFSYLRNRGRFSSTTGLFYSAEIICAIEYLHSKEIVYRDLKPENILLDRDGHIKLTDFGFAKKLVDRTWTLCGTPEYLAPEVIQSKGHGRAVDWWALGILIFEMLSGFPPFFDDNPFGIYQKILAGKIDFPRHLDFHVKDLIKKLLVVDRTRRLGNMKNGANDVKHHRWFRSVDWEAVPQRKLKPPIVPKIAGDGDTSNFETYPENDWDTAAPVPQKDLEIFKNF
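Note: each value is the mean percent inhibition of the kinase.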

| Structure (SMILES) | inhibition |
| --- | --- |
| CC(C)(CO)CNC(=O)c1ccc2c(c1)/C(=N/Nc1ccc(S(N)(=O)=O)cc1)C(=O)N2 | 3.07% |
| O=C(Nc1n[nH]c2cc(-c3ccc(F)cc3)ccc12)C1CC1 | 3.66% |
| NC(=O)c1sc(-n2cnc3ccc(C(F)(F)F)cc32)cc1OCc1ccccc1Br | 8.33% |
| CCn1c(-c2nonc2N)nc2ccccc21 | 5.67% |
| c1ccc(-c2nc3n(c2-c2ccc4c(c2)OCO4)CCC3)nc1 | 3.61% |
| CCNC(=O)O[C@H]1CN[C@H](C#Cc2cc3ncnc(Nc4ccc(OCc5cccc(F)c5)c(Cl)c4)c3s2)C1 | -0.33% |
| CCn1c(-c2nonc2N)nc2cnc(Oc3cccc(NC(=O)c4ccc(N(C)C)cc4)c3)cc21 | 55.8% |
| CC(=O)Nc1cccc(C#Cc2cncnc2Nc2ccc(OCc3cccc(F)c3)c(Cl)c2)c1 | 1.17% |
| N#Cc1c(NC(=O)c2ccc(F)cc2)sc2c1CCCC2 | 1.79% |
| CS(=O)(=O)CCNCc1coc(-c2ccc3ncnc(Nc4ccc(OCc5ccccc5)cc4)c3c2)c1 | 0.96% |
| N#Cc1c(NC(=O)CN2CCOCC2)sc2c1CCCC2 | 3.49% |
| NS(=O)(=O)c1ccc(Nc2ncc(-c3ccccc3)o2)cc1 | 2.5% |
| COc1cc(/C=N/Nc2ncnc3[nH]ncc23)ccc1O | 3.71% |
| COC(=O)Nc1nc2ccc(Oc3ccc(NC(=O)Nc4cccc(Cl)c4)cc3)cc2[nH]1 | -1.01% |
| CNC(=O)c1cncc(/C=C/c2ccccc2Cl)c1 | 2.62% |
| COc1cc(N2CCN(C(C)C)CC2)ccc1Nc1nc(Nc2ccc(F)cc2C(N)=O)c2cc[nH]c2n1 | 5.35% |
| Clc1ccc(-c2nn3ncccc3c2-c2ccnc(Nc3ccccc3)n2)cc1 | 2.02% |

Reference: ChEMBL document CHEMBL1961873, “Compounds: GSK PKIS; Assays: Nanosyn kinase panel” (2012)
